For eight compounds, Potency results are on record in PubChem BioAssay (Tox21).

Records with an inconclusive call do not appear. More than one record can exist for a structure, and the calls need not agree. Active and inactive are the calls of the source. Unless noted, the call rests on the fitted dose curve.

Assay [1] in a line: Nuclear factor erythroid 2-related factor 2/antioxidant responsive element (Nrf2/ARE) small molecule agonists: qHTS cell viability counter screen in human keratinocytes (AID 1919968; active means well fitted curve in the direction sought with a large enough effect in the repeat runs; an effect the other way counts as inactive or inconclusive; further: nearly all actives have a fitted effect of over 55% in size; further: potency means the concentration at half of the fitted maximal effect). Put shortly: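 Cytotoxicity was multiplexed with the Nrf2/ARE luciferase assay in the same wells. Stably transfected HaCaT keratinocytes were treated with test compounds for 23 h at 37 C. Cell viability was then measured by CellTiter-Fluor fluorescence.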
(In qHTS, concentration-response curves come from the screen itself.)

Assay [2] in a line: Nuclear factor erythroid 2-related factor 2/antioxidant responsive element (Nrf2/ARE) small molecule agonists: luciferase reporter gene qHTS assay in human keratinocytes (AID 1919969; further: nearly all actives have a fitted effect of over 35% in size). (A reporter such as luciferase makes a cellular process visible.)
Assay [3] concerns the target Gonadotropin-releasing hormone receptor (Homo sapiens) (UniProt P30968). The assay can be described thus: Human gonadotropin-releasing hormone receptor (GnRHR) small molecule agonists, calcium flux assay in GnRHR-HEK293 cells (AID 1920063). Further: nearly all actives have a fitted effect of over 35% in size. In outline:
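Agonist activity was measured as intracellular calcium flux in HEK293 cells engineered to stably express human GnRHR. After dye loading for 1 hour at 37 C, compounds in DMSO were added and fluorescence was followed for 3 minutes.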
For orientation: Calcium assays in cells follow changes in intracellular calcium, usually with a dye or a luminescent sensor.

Assay [4] addresses KiSS-1 receptor (Homo sapiens) (UniProt Q969F8). Nature of the assay: Human kisspeptin (KISS1R) small molecule agonists, calcium flux assay in KISS1R-HEK293 cells (AID 1920064; active means well fitted curve in the direction sought with a large enough effect in the repeat runs; an effect the other way counts as inactive or inconclusive). In outline: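 Agonist activity is monitored as intracellular calcium rise in engineered HEK293 cells carrying human KISS1R. Cells are dye-loaded for 1 h at 37 C before compound addition, and fluorescence is recorded for 3 min.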

A short description of assay [5]: G protein-coupled receptor (GPCR) small molecule agonists, calcium flux assay: HEK293 wild type cell line counter screen (AID 1920065). In outline:
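Seed cells, incubate 18 h (37 C, 5% CO2); add calcium dye, 1 h at 37 C; pin-transfer compounds, ATP control or DMSO; read fluorescence 480/540 nm each second for 3 min.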

Assay [6] in a line: p53 small molecule agonists, cell-based qHTS assay with human liver microsomes (AID 1963577).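 Further: p53 response element beta-lactamase reporter cells with liver microsomes plus NADPH.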 In outline:
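Reporter activation was measured by LiveBLAzer fluorescence intensity in p53RE-bla cells, which had been exposed to compounds for 16 h at 37 C alongside 0.5 mg/mL human liver microsomes and 0.5 mg/mL NADPH (final concentrations).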

Assay [7] can be described thus: p53 small molecule agonists, cell-based qHTS assay with rat liver microsomes (AID 1963578). In outline:
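Compound in DMSO added to p53RE-bla cells 5 h post-plating; rat microsomes/NADPH 0.5 mg/mL final; 16 h, 37 C; LiveBLAzer 2 h RT.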

A short description of assay [8]: p53 small molecule agonists, cell-based qHTS assay with human liver microsomes: qHTS cell viability counter screen (AID 1963579). Further: nearly all actives have a fitted effect of over 45% in size. In outline:
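HLM-supplemented (0.5 mg/mL final) and NADPH-supplemented (0.5 mg/mL final) p53RE-bla cultures, 4,000 cells per well, were dosed with compounds in DMSO for 16 h at 37 C; luminescent ATP detection (CellTiter-Glo, 30 min, room temperature) quantified surviving cells.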

Assay [9] in a line: p53 small molecule agonists, cell-based qHTS assay with rat liver microsomes: qHTS cell viability counter screen (AID 1963580). Further: nearly all actives have a fitted effect of over 45% in size. Put shortly: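 Cytotoxicity counter screen: intracellular ATP measured by CellTiter-Glo luminescence in the same wells as the beta-lactamase reporter read, on HCT-116 p53RE-bla cells exposed 16 h at 37 C to compounds with rat liver microsomes and NADPH, each 0.5 mg/mL final.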

Assay [10] can be described thus: p53 small molecule agonists, cell-based qHTS assay: qHTS cell viability counter screen (AID 1963581). Further: nearly all actives have a fitted effect of over 45% in size. Put shortly:
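Viability was counter-screened in parallel with the p53 agonist reporter by measuring intracellular ATP luminescence in the same HCT-116 p53RE-bla wells after 16 h compound treatment at 37 C.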

Assay [11] can be described thus: p53 small molecule agonists, cell-based qHTS assay (AID 1963582; active means well fitted activation curve with a large enough effect in the signal ratio in the repeat runs, not every such curve was filed as active; the % refers to the signal ratio). In outline:
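Cells carrying a p53-responsive bla reporter are treated with test compounds for 16 h at 37 C; beta-lactamase activity is then detected with LiveBLAzer B/G FRET substrate after 2 h at room temperature.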

Assay [12] in a line: cAMP Responsive Elements (CRE) small molecule agonists, cell-based qHTS assay (AID 1963590). In outline:
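Cells carrying a CRE-driven beta-lactamase reporter (HEK 293T) are seeded, incubated overnight (18 h), and treated with test compounds for 3 h at 37 C; reporter activity is then detected with a FRET substrate after 2 h at room temperature.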

Assay [13] is described as follows: cAMP Responsive Elements (CRE) small molecule antagonists, cell-based qHTS assay (AID 1963591; active means well fitted inhibition curve with a large enough effect in the signal ratio in the repeat runs, not every such curve was filed as active; the % refers to the signal ratio). Put shortly:
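Cells (CRE-bla HEK 293T, DMEM with 10% dialyzed FBS and 25 mM HEPES) are seeded and incubated 18 h. Compounds are added with NKH477 agonist at 0.25 uM final for 3 h, then FRET substrate for 2 h.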

Assay [14] addresses Beta-2 adrenergic receptor (Homo sapiens) (UniProt P07550). Nature of the assay: Adrenergic beta2 receptor (ADRB2) small molecule antagonists, cell-based qHTS assay (AID 1963592). Further: series mostly up to about 92 µM; nearly all actives have a fitted effect of over 50% in size. Put shortly: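 Assay format: CHO-ADRB2 cells, 18-20hr seeding at 37C/5% CO2, then compound plus 1nM isoproterenol agonist mix for 0.5hr RT. Homogeneous time-resolved fluorescence cAMP detection after 1hr, expressed as 665/615 nm ratio.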

In assay [15] the target is D(2) dopamine receptor (Homo sapiens) (UniProt P14416). Nature of the assay: Dopamine D2 receptor (DRD2) small molecule agonists, cell-based qHTS assay (AID 1963594). Further: nearly all actives have a fitted effect of over 35% in size. Put shortly: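 HEK293 cells stably expressing human DRD2, pre-treated with PDE inhibitor Ro20-1724 (0.1 mM final) and compound 10 min at room temperature, then stimulated with NKH477 (200nM […]) for 30 min. cAMP read by HTRF (665/620 nm).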

The target is the same in assay [16]. Nature of the assay: Dopamine D2 receptor (DRD2) small molecule antagonists, cell-based qHTS assay (AID 1963595; active means well fitted inhibition curve with a large enough effect in the signal ratio in the repeat runs, with a control signal flat; the % refers to the signal ratio). Put shortly: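 In this cell-based antagonist screen, compounds act for 10 min at room temperature before a 30 min challenge with 12 nM quinpirole and 200 nM NKH477. cAMP is quantified by HTRF competition in DRD2-HEK293 cells containing 0.1 mM Ro20-1724.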

The target of assay [17] is 5-hydroxytryptamine receptor 2A (Homo sapiens) (UniProt P28223). Nature of the assay: 5-hydroxytryptamine receptor 2A (HTR2A) small molecule antagonists, cell-based qHTS assay (AID 1963586). Further: nearly all actives have a fitted effect of over 45% in size. Put shortly: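 CHO cells stably expressing human HTR2A were plated for 18 h at 37 C, then loaded with calcium dye for 1 h. Compounds were preincubated 5 min at room temperature before DOI (4 nM solution) was added. Kinetic fluorescence was read for 3 min.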

Assay [18] shares this target. The assay can be described thus: 5-hydroxytryptamine receptor 2A (HTR2A) small molecule agonists, cell-based qHTS assay (AID 1963587). Further: nearly all actives have a fitted effect of over 30% in size. Put shortly:
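CHO cells stably expressing human HTR2A, plated 18 h, loaded with calcium dye 1 h at 37 C. Agonist mode: compounds added and intracellular calcium fluorescence recorded kinetically for 2 min at 1 sec intervals.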

The target in assay [19] is Muscarinic acetylcholine receptor M1 (Homo sapiens) (UniProt P11229). Nature of the assay: Cholinergic receptor muscarinic 1 (CHRM1) small molecule antagonists, cell-based qHTS assay (AID 1963588). Further: nearly all actives have a fitted effect of over 40% in size. Put shortly:
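Compounds were tested at 15 concentrations in three independent runs. Dye-loaded CHRM1-CHO cells were exposed 5 min at room temperature before stimulation by acetylcholine added at 50nM. Intracellular calcium was read kinetically on FDSS for 3 min.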

The target is the same in assay [20]. Nature of the assay: Cholinergic receptor muscarinic 1 (CHRM1) small molecule agonists, cell-based qHTS assay (AID 1963589). Further: nearly all actives have a fitted effect of over 35% in size. Put shortly:
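Cells were plated and incubated 18 h at 37 C/5% CO2, loaded with calcium dye for 1 h at 37 C, then treated with compounds in DMSO. Fluorescence was recorded kinetically at 1 sec intervals.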

Chain of Gonadotropin-releasing hormone receptor (Homo sapiens) (P30968 whole entry, looked up): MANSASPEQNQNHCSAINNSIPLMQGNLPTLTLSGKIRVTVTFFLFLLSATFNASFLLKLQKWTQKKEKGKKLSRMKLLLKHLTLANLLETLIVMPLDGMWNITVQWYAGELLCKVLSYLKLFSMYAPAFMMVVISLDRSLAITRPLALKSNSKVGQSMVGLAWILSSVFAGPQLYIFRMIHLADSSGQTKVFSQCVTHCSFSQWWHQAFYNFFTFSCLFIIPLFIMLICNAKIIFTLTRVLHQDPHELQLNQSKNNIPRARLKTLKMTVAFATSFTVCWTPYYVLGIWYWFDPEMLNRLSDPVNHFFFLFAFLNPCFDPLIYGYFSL
Chain of Muscarinic acetylcholine receptor M1 (Homo sapiens) (P11229 whole entry, looked up): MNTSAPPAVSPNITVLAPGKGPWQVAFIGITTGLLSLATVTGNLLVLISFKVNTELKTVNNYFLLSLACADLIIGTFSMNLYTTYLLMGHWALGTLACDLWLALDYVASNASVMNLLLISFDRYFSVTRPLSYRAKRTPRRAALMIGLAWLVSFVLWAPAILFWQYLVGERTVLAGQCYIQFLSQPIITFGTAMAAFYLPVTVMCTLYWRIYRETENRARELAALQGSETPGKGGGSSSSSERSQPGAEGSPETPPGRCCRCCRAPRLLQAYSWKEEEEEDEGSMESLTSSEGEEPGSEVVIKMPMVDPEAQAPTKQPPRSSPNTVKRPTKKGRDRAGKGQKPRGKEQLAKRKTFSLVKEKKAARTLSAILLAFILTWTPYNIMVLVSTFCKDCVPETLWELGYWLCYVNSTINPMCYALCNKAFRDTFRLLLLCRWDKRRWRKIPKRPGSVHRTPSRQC
Chain of D(2) dopamine receptor (Homo sapiens) (P14416 whole entry, looked up): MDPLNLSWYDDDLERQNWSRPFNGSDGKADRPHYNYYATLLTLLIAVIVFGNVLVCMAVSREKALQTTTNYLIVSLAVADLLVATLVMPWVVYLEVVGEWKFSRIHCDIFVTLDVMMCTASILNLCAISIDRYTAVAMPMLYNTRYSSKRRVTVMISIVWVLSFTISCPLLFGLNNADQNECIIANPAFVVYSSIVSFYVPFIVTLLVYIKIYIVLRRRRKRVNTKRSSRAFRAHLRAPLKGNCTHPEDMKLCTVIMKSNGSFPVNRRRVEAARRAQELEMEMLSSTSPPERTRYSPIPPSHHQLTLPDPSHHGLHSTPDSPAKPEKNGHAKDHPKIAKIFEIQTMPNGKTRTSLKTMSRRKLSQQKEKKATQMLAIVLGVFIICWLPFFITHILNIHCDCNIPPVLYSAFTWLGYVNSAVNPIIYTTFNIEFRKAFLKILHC
Chain of 5-hydroxytryptamine receptor 2A (Homo sapiens) (P28223 whole entry, looked up): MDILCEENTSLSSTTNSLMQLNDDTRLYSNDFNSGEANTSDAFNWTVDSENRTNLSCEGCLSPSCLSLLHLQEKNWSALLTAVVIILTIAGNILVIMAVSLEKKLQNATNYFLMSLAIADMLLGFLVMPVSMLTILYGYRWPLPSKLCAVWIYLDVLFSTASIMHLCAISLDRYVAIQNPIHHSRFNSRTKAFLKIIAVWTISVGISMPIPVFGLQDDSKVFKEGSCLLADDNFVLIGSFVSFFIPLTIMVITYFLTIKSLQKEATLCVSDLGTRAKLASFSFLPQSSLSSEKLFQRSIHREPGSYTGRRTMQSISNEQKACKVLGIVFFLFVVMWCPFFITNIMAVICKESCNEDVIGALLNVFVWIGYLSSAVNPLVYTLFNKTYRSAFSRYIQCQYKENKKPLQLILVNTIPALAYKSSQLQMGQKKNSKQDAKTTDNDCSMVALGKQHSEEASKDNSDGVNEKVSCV
Chain of Beta-2 adrenergic receptor (Homo sapiens) (P07550 whole entry, looked up): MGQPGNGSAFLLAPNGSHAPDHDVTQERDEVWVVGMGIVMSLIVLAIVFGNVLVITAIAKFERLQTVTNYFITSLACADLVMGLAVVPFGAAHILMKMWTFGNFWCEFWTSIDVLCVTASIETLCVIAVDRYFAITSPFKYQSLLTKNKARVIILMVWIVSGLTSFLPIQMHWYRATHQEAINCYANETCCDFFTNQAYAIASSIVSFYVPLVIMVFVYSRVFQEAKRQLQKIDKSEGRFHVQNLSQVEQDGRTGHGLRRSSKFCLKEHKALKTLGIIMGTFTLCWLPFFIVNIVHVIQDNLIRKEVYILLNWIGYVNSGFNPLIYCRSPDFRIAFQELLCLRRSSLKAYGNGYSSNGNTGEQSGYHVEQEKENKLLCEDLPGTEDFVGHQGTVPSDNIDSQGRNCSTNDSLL
Chain of KiSS-1 receptor (Homo sapiens) (Q969F8 whole entry, looked up): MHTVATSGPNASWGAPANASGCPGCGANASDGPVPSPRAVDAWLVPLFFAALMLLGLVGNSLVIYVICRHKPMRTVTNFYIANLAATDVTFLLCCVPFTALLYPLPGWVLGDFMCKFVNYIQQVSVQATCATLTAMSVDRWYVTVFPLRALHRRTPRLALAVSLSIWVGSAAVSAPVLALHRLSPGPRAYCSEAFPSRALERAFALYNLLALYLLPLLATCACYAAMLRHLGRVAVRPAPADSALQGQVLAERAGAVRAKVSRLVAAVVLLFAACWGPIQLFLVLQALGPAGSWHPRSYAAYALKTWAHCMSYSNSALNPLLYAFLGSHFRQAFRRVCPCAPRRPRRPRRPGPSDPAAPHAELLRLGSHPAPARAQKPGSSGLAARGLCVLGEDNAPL

Take `O=C(O)C(Cl)(Cl)Cl`: the Potency result in assay [1], in assay [2], in [3], in assay [4], in assay [5] and in assay [6] was “inactive” in each case. For the same compound, the Potency entry in assay [7], in assay [8], in assay [9], in assay [10], in assay [11] and in [12] was “inactive” each time. Besides, the Potency result in assay [13], in [14], in assay [15] and in [16] was “inactive” each time.
On to `C=CCc1ccc2c(c1)OCO2`, for which the Potency result in assay [1], in [2], in [3], in assay [4], in assay [5] and in assay [6] was “inactive” throughout. In addition, the Potency entry in assay [7], in assay [8], in assay [9], in [10], in assay [11] and in assay [12] was “inactive” throughout. The Potency entry in [13], in assay [14], in assay [15] and in [16] was “inactive” in each case.
`CC1(C)C(=O)NC(=O)NC1=O`: the Potency entry in assay [1], in assay [2], in assay [3], in assay [4], in [5] and in assay [6] was “inactive” each time. Also, the Potency entry in [7], in assay [8], in assay [9], in [10], in [17] and in assay [18] was “inactive” each time. For the same compound, the Potency entry in assay [19], in assay [20], in [12], in [13], in assay [14] and in assay [15] was “inactive” in each case. For the same compound, the Potency entry in assay [16] was “inactive”.
Turning to `C1CS1`, the Potency entry in [1], in [2], in assay [3], in assay [4], in assay [5] and in [6] was “inactive” in each case. Also, the Potency entry in assay [7], in assay [8], in assay [9], in [10], in assay [17] and in [18] was “inactive” throughout. The Potency result in assay [19], in [20], in [12], in [13], in assay [14] and in [15] was “inactive” throughout. In [16], the Potency result is “inactive”.
Consider `C/C=C/c1ccc2c(c1)OCO2`, for which the Potency entry in assay [1], in [2], in assay [3], in assay [4], in assay [5] and in assay [6] was “inactive” in each case. For the same compound, the Potency result in [7], in assay [8], in assay [9], in [10], in assay [11] and in assay [12] was “inactive” in each case. Also, the Potency entry in [13], in [14], in assay [15] and in [16] was “inactive” each time.
As for `CCOC(=O)c1ccccc1S(=O)(=O)NC(=O)Nc1nc(Cl)cc(OC)n1`, the Potency result in [1], in assay [2], in [3], in assay [4], in [5] and in assay [6] was “inactive” each time. Besides, the Potency result in assay [7], in assay [8], in assay [9], in [10], in assay [11] and in [18] was “inactive” each time. Moreover, the Potency result in [19], in assay [20], in assay [12], in assay [13], in assay [14] and in [15] was “inactive” each time. Also, the Potency result in assay [16] is “inactive”.
In the case of `CC(Oc1ccc(Cl)cc1Cl)C(=O)O` (stereo not drawn), the Potency entry in assay [1], in assay [2], in [3], in assay [4], in assay [5] and in [6] was “inactive” throughout. The Potency result in [7], in [8], in assay [9], in assay [10], in assay [11] and in assay [18] was “inactive” each time. Moreover, the Potency entry in [19], in assay [20], in assay [14], in assay [15] and in assay [16] was “inactive” in each case.
Regarding `Cc1ccc(N=CN(C)C=Nc2ccc(C)cc2C)c(C)c1`, in [1], the Potency was 61.4 µM (active) and inactive. Moreover, the Potency result in assay [2], in assay [3], in [4], in assay [5], in assay [6] and in assay [7] was “inactive” throughout. The Potency entry in [8], in assay [9], in assay [10], in assay [11], in assay [12] and in assay [13] was “inactive” throughout. For the same compound, the Potency entry in assay [14], in [15] and in [16] was “inactive” throughout.
